About 6,100 (1.1%) of roughly 580,000 compounds were called active. Inconclusive results (about 15%) are left out. Shown is part of a subset that was picked to be rich in actives. A number with no mark means an inactive call. Calls follow the shape of the dose curve; as a rule, active = well fitted inhibition curve with a large enough effect; inconclusive = small, poorly fitted or top-dose-only effect, or another doubt; inactive = no such curve, though single readings can be large or run the other way.
% is scaled to controls: 0 for no effect and ±100 for the full control effect; potency is read from the fitted curve at half-maximal effect.

In this test the target is Polyunsaturated fatty acid lipoxygenase ALOX12 (Homo sapiens) (UniProt P18054). Kind of test: Primary qHTS assay for inhibitors of human arachidonate 12S-lipoxygenase (ALOX12): Round 2. Conditions: purified 12hLO, xylenol orange hydroperoxide absorbance; series mostly up to 108 µM; activity change, negative = inhibition: at the top concentration. The procedure, abridged: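 Purified human 12hLO (150 nM final) in 25 mM Hepes, 0.01% Triton X-100, pH 7.0 was preincubated 15 min at room temperature with compound. Then 40 uM arachidonic acid was added, 30 min. Hydroperoxide was read by Fe-XO absorbance ratio 573/405 nm.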
Sequence of Polyunsaturated fatty acid lipoxygenase ALOX12 (Homo sapiens) (P18054 whole entry, looked up): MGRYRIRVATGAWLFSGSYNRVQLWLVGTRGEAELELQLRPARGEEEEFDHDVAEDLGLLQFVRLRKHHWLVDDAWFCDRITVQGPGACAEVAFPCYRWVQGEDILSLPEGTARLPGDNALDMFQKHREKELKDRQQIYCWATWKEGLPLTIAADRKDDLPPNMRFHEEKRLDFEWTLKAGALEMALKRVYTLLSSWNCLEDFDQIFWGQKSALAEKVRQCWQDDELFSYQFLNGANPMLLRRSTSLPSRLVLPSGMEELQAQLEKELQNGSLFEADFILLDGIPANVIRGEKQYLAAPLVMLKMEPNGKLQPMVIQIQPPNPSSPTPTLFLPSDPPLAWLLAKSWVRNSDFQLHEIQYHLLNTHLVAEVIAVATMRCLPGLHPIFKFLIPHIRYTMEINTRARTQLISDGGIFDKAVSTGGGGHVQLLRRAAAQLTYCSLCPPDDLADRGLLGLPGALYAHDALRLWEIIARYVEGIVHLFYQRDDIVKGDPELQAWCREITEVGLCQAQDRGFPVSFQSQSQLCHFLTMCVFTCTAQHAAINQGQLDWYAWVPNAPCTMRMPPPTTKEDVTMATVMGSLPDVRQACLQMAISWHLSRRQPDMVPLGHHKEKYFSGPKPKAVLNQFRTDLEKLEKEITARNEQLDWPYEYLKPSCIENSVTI
Take `CCN(CC)C(=O)C1=C(C)N=C2SC=C(CC(=O)NCc3ccco3)N2C1c1ccccc1F` (stereo unspecified): the “activity change, negative = inhibition” value is 44.2%.
`CC(C)c1noc(-c2cn(C3CCN(C(=O)COc4ccc(F)cc4)CC3)nn2)n1`: the “activity change, negative = inhibition” value was 26.4%.
With `CN(C)S(=O)(=O)c1ccc(C(=O)NCCN=C2NS(=O)(=O)c3ccccc32)cc1`, the “activity change, negative = inhibition” value is 1.56%.
Consider `O=C(c1ccc(C(F)(F)F)cc1)N1CCC([C@@H]2CNC[C@H]2CO)CC1`, for which the Potency is 44.7 µM (active).
On to `c1ccc(C(=NNc2nc3ccccc3s2)c2ccccn2)cc1`, for which the Potency was 44.7 µM (active).
Consider `CCn1cc(C#N)c(=O)n(Cc2noc(-c3ccc(Cl)cc3)n2)c1=O`, for which the “activity change, negative = inhibition” value was -30.4%.
Consider `CNC(=O)CNC(=O)c1n[nH]c(=O)c2ccccc12`, for which the “activity change, negative = inhibition” value was 32.6%.
Turning to `CCC(C)C(NC(=O)NCc1ccc(C)cc1)C(=O)O` (stereo unspecified), the “activity change, negative = inhibition” value is -26.5%.
As for `Cc1noc(C)c1CS(=O)(=O)c1cc(Cl)ccc1Cl`, the “activity change, negative = inhibition” value is 7.07%.
`CC(C)(C)C(=O)N1CCC(c2nn(-c3ccc(F)cc3)c(=O)[nH]2)CC1`: the activity change, negative = inhibition was 3.33% [at 176 µM].
In the case of `Cc1c(Cl)cccc1NC(=S)NCCSc1ccc(Cl)cc1`, the “activity change, negative = inhibition” value is -85.7%.
`CCCCc1ccc(C(=O)Cn2nnc(-c3cccc(F)c3)n2)cc1`: the “activity change, negative = inhibition” value was -34.4%.
As to `COc1ccc(/C=N/OCc2ccccc2C#N)c(OC)c1`, the “activity change, negative = inhibition” value was 10.2%.
Take `Cc1cc2c(cn1)C(=O)c1ccccc1-2`: the “activity change, negative = inhibition” value is -6.61%.
Take `NC(=O)c1c(Nc2nc3c(F)cccc3s2)sc2c1CCCC2`: the Potency is 28.2 µM (active).
Regarding `COCCNC(=O)COc1ccc2c(C)cc(=O)oc2c1`, the “activity change, negative = inhibition” value was 2.59%.
For the molecule `O=C(NC(=S)Nc1ccc(S(=O)(=O)Nc2ncccn2)cc1)c1cccc(Br)c1`, the Potency was 20 µM (active).
As for `O=C(CN1CCN(S(=O)(=O)c2cccc(Cl)c2)CC1)N1CCCCC1`, the “activity change, negative = inhibition” value was 0%.
With `COC(=O)C1=C(C)N(Cc2ccccc2C(F)(F)F)C(=NCc2ccc(OC)cc2)NC1c1cccc(C(F)(F)F)c1` (stereo unspecified), the “activity change, negative = inhibition” value is -22.5%.
On the same count and under the same terms, the same measure for `COc1ccc(NC(=O)O[C@@H]2CO[C@H]3[C@@H]2OC[C@@H]3NC(=S)Nc2cccc3ccccc23)cc1`: -26.3%; for `COc1ccccc1C(=O)N1CCCN(CCc2ccccc2)c2ccccc21`: -8.95%.
With `O=C(CSc1nc(-c2ccc(F)cc2)cs1)NC1CCCCC1`, the “activity change, negative = inhibition” value was -28.6%.
For the molecule `COC(=O)Nc1ncc(CN2CCCCC2)s1`, the “activity change, negative = inhibition” value was 18%.
For the molecule `COc1ccccc1CN(C)C(=O)NCc1ccc(S(=O)(=O)N2CCCCC2)cc1`, the “activity change, negative = inhibition” value was -8.8%.
As for `Cc1nn(CCc2nc(-c3ccccc3F)cs2)c2[nH]c(=O)cc(C(F)(F)F)c12`, the Potency is 7.08 µM (active).
In the case of `Cc1cc2ccccc2n1CC(=O)NCc1ccc(C(N)=O)cc1`, the “activity change, negative = inhibition” value is 19.6%.
On to `CCc1nnc(NC(=O)C2CC(=O)N(c3ccc4c(c3)OCCO4)C2)s1` (stereo unspecified), for which the “activity change, negative = inhibition” value is 6.52%.
On the same count and under the same terms, for `O=C(COC(=O)/C=C/c1ccc(Cl)cc1)NC1CCS(=O)(=O)C1` (stereo unspecified) the value was -5.54%.
As for `COc1cccc(NC(=O)c2ccc3c(c2)NC(C)(COc2ccccc2)CO3)c1` (stereo unspecified), the “activity change, negative = inhibition” value was -2.36% [at 176 µM].
As to `Cc1oc(C)c2c(=O)cc(-c3ccc4c(c3)OCO4)cc(OC(=O)c3ccc(Cl)cc3)c12`, the “activity change, negative = inhibition” value was 6.01%.
On to `O=C(O)c1ccc(S(=O)(=O)Nc2cc(F)ccc2OCC(F)(F)F)cc1`, for which the “activity change, negative = inhibition” value is -0.0528%.
Consider `Cc1ccc(CNCc2ccc3c(c2)OCO3)c(C)c1`, for which the Potency was 44.7 µM (active).
For the molecule `CCCc1noc(-c2ccn3c(CNC(=O)c4ccc(N(C)C)cc4)nnc3c2)n1`, the Potency was 44.7 µM (active).
As for `Fc1ccc(N/N=C/c2cccc(/C=N/Nc3ccc(F)cc3F)c2)c(F)c1`, the “activity change, negative = inhibition” value was 58.7%.
Same read-out and setting: for `CCc1cccc(NC(=O)c2cccc(S(=O)(=O)N3CCOCC3)c2)c1` the value was 4.89%.
Turning to `COc1ccc(C)cc1Nc1nc(C)nc2c1oc1ccccc12`, the Potency is 35.5 µM (active).
As for `CN1C(=O)c2ccc(NC(=O)C(F)(F)C(F)(F)C(F)(F)F)cc2C1=O`, the “activity change, negative = inhibition” value was 16.5%.
On the same count and under the same terms, for `CC1(C)CC(=O)C/C(=N/NC(=O)c2ccc(NC(=O)C3CC3)cc2)C1` the value was -1.6%.
For the molecule `CCOc1ccc(N2CC(NC(=O)CC(C)(C)C)CC2=O)cc1` (stereo unspecified), the “activity change, negative = inhibition” value is -1.73%.
On to `Cc1cccc(NC(=O)c2ccc3nc(C(C)C)oc3c2)c1C`, for which the “activity change, negative = inhibition” value is -22.6%.
In the case of `O=C(c1ccc2c(c1)N(C(=O)c1ccccc1)CC2)N1CCN(c2ccc(Cl)cc2)CC1`, the “activity change, negative = inhibition” value is 38.8%.
`COc1cc(C2/C(=C(\O)c3ccc4c(c3)CC(C)O4)C(=O)C(=O)N2Cc2ccco2)ccc1O` (stereo unspecified): the “activity change, negative = inhibition” value is -13.7%.
On the same count and under the same terms, for `COc1ccc(CCc2nnc(NS(=O)(=O)Cc3ccccc3)s2)cc1` the value was -2.97%; for `COc1ccc(C(=O)N(Cc2ccccc2)c2ccc(C)cc2)cc1S(=O)(=O)N1CCOCC1`, 1.7%.
With `CC(C)N1C(=O)C2(CCCC2)C1C(=O)Nc1ccc2c(c1)N(C)CCC2` (stereo unspecified), the “activity change, negative = inhibition” value is 71.1%.
Turning to `O=C(Cc1csc(-c2ccccc2Cl)n1)Nc1nccs1`, the “activity change, negative = inhibition” value was 5.87%.
Take `O=C(NCc1ccc(Cl)cc1)c1cc(-c2ccc[nH]2)n[nH]1`: the Potency was 31.6 µM (active).
Turning to `Cc1ccc(C2C3=C(CC(C)(C)CC3=O)Nc3nc(SCCC(C)C)[nH]c(=O)c32)s1` (stereo unspecified), the “activity change, negative = inhibition” value was 30.9%.
For the molecule `CCc1nnc2sc(-c3cccc(NC(=O)Cc4ccccc4)c3)nn12`, the “activity change, negative = inhibition” value was 9.63%.
Take `Cc1ccc(-n2c(C3CCN(C(=O)c4ccoc4)CC3)n[nH]c2=O)cc1`: the “activity change, negative = inhibition” value was 54.3%.
Still for that read-out and setting: for `COc1ccc(NC(C)=O)cc1NC(=O)CCn1cnc2c1c(=O)n(C)c(=O)n2C` the value was 2.56%.

Source of the values: PubChem BioAssay AID1671190 (National Center for Advancing Translational Sciences (NCATS), 2021).
